The nature of assay [1]: qHTS assay for small molecules that induce genotoxicity in human embryonic kidney cells expressing luciferase-tagged ATAD5 (AID 651632). Note: nearly all actives have a fitted effect of over 15% in size. In a few lines:
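Genotoxicity read-out via ATAD5-luciferase: HEK293T cells, 16 hr compound incubation at 37C, Amplite detection.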

The nature of assay [2]: qHTS assay for small molecules that induce genotoxicity in human embryonic kidney cells expressing luciferase-tagged ATAD5 - cell viability (AID 651634; calls by dose curve; note: nearly all actives have a fitted effect of over 25% in size; note: potency is the fitted concentration of half-maximal effect). In a few lines:
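Live-cell protease activity (CellTiter-Fluor, fluorescence) indicates viability. HEK293T cells with luciferase-tagged ATAD5; 15.5 hr compound treatment at 37C.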
(Quantitative high-throughput screening tests each substance at several concentrations.)

The nature of assay [3]: qHTS assay for small molecule disruptors of the mitochondrial membrane potential - cell viability (AID 720634; calls by dose curve; note: nearly all actives have a fitted effect of over 20% in size; note: potency is the fitted concentration of half-maximal effect). Put shortly:
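Human hepatoma HepG2 cells were treated for 1 hr with test chemicals, then given m-MPI dye and CellTiter-Glo. Cell viability reflects luminescence proportional to cellular ATP.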

The nature of assay [4]: qHTS assay for small molecule disruptors of the mitochondrial membrane potential (AID 720635). Note: potency is the fitted concentration of half-maximal effect. Put shortly:
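Mitochondrial membrane potential tracked with Mito-MPS dye, red aggregates (ex 540/em 590 nm) against green monomers (ex 490/em 535 nm). Compound treatment 1 hr at 37C, dye 30 min in HepG2.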

Assay [5] can be described thus: qHTS assay to test for compound auto fluorescence at 590 nm (red) in HepG2 cells (AID 720674). Put shortly: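 Red autofluorescence (Ex/Em 540/590 nm, Rose Bengal sodium equivalents) was measured in HepG2 cells, 2,000 per well in MEM plus 10% FBS, plated overnight at 37 C. Readings were taken 1 hr after adding 23 nL compound or DMSO, at 37 C and 5% CO2.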
Assay [6] can be described thus: qHTS assay to test for compound auto fluorescence at 535 nm (green) in HepG2 cells (AID 720675).
Assay [7] can be described thus: qHTS assay to test for compound auto fluorescence at 460 nm (blue) in HEK293 cells (AID 720678). In a few lines: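 HEK293, 2,000 cells/well, 10% dialyzed FBS; attach 4-5 hr 37C; pin compound or DMSO; o/n 37C/5% CO2; fluorescence 405/460 nm; triamterene-equivalent units.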
The nature of assay [8]: qHTS assay to test for compound auto fluorescence at 535 nm (green) in HEK293 cells (AID 720680).
Assay [9] in a line: qHTS assay to test for compound auto fluorescence at 460 nm (blue) in HEK293 cell free culture (AID 720681). In a few lines:
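Blue fluorescence (Ex 405/Em 460 nm, triamterene-equivalent) was read immediately after pin transfer of compound or DMSO into medium (DMEM, 10% FBS) without cells.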

A short description of assay [10]: qHTS assay to test for compound auto fluorescence at 535 nm (green) in HEK293 cell free culture (AID 720682). Put shortly:
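Measurement is a direct plate read of green fluorescence (485 nm in, 535 nm out) after compound addition to serum-supplemented DMEM lacking cells, with fluorescein used to express intensities.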

Assay [11] can be described thus: qHTS assay to test for compound auto fluorescence at 590 nm (red) in HEK293 cell free culture (AID 720683). Put shortly:
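Red-channel autofluorescence of compounds in culture medium (DMEM, 10% FBS), no cells, measured at 540/590 nm. Rose Bengal sodium is the reference fluorophore for equivalence.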

Assay [12] in a line: qHTS assay to test for compound auto fluorescence at 590 nm (red) in HepG2 cell free culture (AID 720684). In a few lines: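 Steps: dispense MEM/10% FBS medium, no cells; pin compound or DMSO vehicle; read red channel, Ex/Em 540/590 nm. Output given as Rose Bengal sodium equivalents.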
Assay [13] can be described thus: qHTS assay to test for compound auto fluorescence at 460 nm (blue) in HepG2 cell free culture (AID 720685). Put shortly: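 Compound (23 nL) or DMSO pinned into cell-free MEM with 10% FBS; blue fluorescence read at 405/460 nm excitation/emission, expressed as auto-fluorescence equivalency to triamterene.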
Assay [14] is described as follows: qHTS assay to test for compound auto fluorescence at 535 nm (green) in HepG2 cell free culture (AID 720686).
Assay [15] can be described thus: qHTS assay to test for compound auto fluorescence at 460 nm (blue) in HepG2 cells (AID 720687). In a few lines: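 Blue-channel autofluorescence (Ex/Em 405/460 nm, triamterene-equivalent) was measured after 1 hr compound exposure at 37 C, 5% CO2. Cells were HepG2, plated overnight at 37 C in MEM plus 10% FBS.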
Assay [16] concerns the target Glucocorticoid receptor (Homo sapiens) (UniProt P04150). The assay is described as follows: qHTS assay to identify small molecule agonists of the glucocorticoid receptor (GR) signaling pathway (AID 720691; active = well fitted activation curve with a large enough effect in the signal ratio in the repeat runs, not every such curve was filed as active; inconclusive = weak or mixed curves, or effect the other way; inactive = no such curve, though single readings can be large or run the other way; the % refers to the signal ratio). To be noted: GR-bla HeLa, beta-lactamase reporter ratio, 18 h; activation: at 62.4 µM (top of the series) unless noted. In a few lines:
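Beta-lactamase reporter activity, read as fluorescence intensity, was measured in GR-bla HeLa cells exposed to compounds for 18 h at 37 C and then loaded with LiveBLAzer B/G FRET substrate for 2 h at room temperature.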

Assay [17] has the same target. Briefly: qHTS assay to identify small molecule antagonists of the glucocorticoid receptor (GR) signaling pathway (AID 720692; active = well fitted inhibition curve with a large enough effect in the signal ratio in the repeat runs, not every such curve was filed as active; inconclusive = weak or mixed curves, or effect the other way; inactive = no such curve, though single readings can be large or run the other way; the % refers to the signal ratio). In a few lines:
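Fluorescence from cleaved LiveBLAzer B/G FRET substrate reports GRE-driven beta-lactamase in HeLa cells; compounds are tested against 5 nM dexamethasone (final) over 18 h at 37 C, substrate incubation 2 h at room temperature.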

Assay [18] in a line: qHTS assay to test for compound auto fluorescence at 590 nm (red) in HEK293 cells (AID 720679). In a few lines: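 Intensity at 540nm excitation and 590nm emission is reported as Rose Bengal sodium-equivalent autofluorescence. Measurements followed overnight exposure (37C, 5% CO2) of HEK293 cells, 2,000 per well, to 23 nL compound.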
Assay [19] in a line: qHTS assay for small molecule agonists of the p53 signaling pathway - cell viability (AID 651633; calls by dose curve;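 note: p53RE-bla HCT reporter cells with a stable beta-lactamase p53 reporter; nearly all actives have a fitted effect of over 30% in size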). Put shortly:
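Viability counter-read: CellTiter-Glo luminescence (30 min, room temperature) in the same p53RE-bla plates. These plates had been exposed to compounds for 16 h at 37 C.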

A number with no mark means an inactive call. The source made the active and inactive calls. Unless noted, calls come from the whole dose curve; as a rule, active = well fitted curve in the direction sought with a large enough effect in the repeat runs; inconclusive = weak or mixed curves; inactive = no such curve, though single readings can be large; an effect the other way counts as inactive or inconclusive.
% is set by controls: 0 for no effect and ±100 for the full control effect.

Sequence of Glucocorticoid receptor (Homo sapiens) (P04150 whole entry, looked up): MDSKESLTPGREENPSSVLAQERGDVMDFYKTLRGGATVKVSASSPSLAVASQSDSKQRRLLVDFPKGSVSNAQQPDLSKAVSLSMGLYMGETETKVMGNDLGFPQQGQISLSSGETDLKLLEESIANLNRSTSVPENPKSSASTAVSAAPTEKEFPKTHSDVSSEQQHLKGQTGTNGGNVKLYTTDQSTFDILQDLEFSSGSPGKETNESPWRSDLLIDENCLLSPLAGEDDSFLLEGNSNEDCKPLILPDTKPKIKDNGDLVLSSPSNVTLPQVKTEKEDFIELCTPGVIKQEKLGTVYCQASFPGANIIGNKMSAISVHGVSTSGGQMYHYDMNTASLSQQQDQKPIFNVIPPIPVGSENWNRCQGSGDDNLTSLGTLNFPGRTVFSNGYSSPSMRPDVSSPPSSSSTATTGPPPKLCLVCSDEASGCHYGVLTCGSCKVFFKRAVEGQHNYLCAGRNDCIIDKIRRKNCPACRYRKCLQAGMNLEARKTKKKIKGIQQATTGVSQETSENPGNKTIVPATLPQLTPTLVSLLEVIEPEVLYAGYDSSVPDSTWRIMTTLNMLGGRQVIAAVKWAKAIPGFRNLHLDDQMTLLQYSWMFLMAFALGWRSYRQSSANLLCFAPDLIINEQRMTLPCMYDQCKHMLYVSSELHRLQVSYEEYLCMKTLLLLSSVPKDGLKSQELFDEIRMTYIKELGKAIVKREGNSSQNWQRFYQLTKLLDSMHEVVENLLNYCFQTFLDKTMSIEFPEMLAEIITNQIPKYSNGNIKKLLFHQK

For the molecule `Brc1c2ccccc2cc2ccccc12`, the Potency result in [1], in [2], in assay [5], in assay [6], in [11] and in assay [12] was “inactive” throughout. Moreover, the Potency entry in assay [14] and in assay [17] was “inactive” each time. The Potency in [3] was 55 µM (active); in assay [4], 30.9 µM (active). Also, the result in [7], in assay [8], in [9], in [10], in [13] and in [15] was inactive. Also, in assay [16], the activation is 9.34% [inconclusive] [at 79.2 µM] (active).

Consider `CCC(C)c1cc(C(C)(C)C)c(O)c(C(C)(C)C)c1` (stereo not given), for which the Potency entry in assay [1], in assay [2], in assay [3], in assay [5], in assay [6] and in [11] was “inactive” each time. Besides, the Potency entry in assay [12], in [14] and in assay [16] was “inactive” throughout. In assay [4], the Potency was 21.3 µM (active). Besides, the result in assay [7], in assay [8], in [9], in assay [10], in assay [13] and in [15] was inactive.

On to `C=CC(=O)OCCOCCOC(=O)C=C`, for which the Potency in assay [2] is 61.4 µM (active). Moreover, the Potency result in assay [3], in [4], in assay [5], in assay [6], in assay [18] and in assay [11] was “inactive” throughout. The Potency result in assay [12], in assay [14] and in [16] was “inactive” throughout. Also, the molecule was called inactive in [7], in assay [8], in [9], in assay [10], in assay [13] and in [15].

For the molecule `CCCCNc1ccc(C(=O)OCCOCCOCCOCCOCCOCCOCCOCCOCCOC)cc1`, the Potency entry in assay [1], in [2], in [3] and in assay [16] was “inactive” each time. The Potency in assay [4] was 3.2 µM (active). The figures for the fluorescence, % of fluorescein control in assay [6] and in assay [14] were -0.0335% [at 18.6 µM] and -0.018% [at 18.6 µM], respectively. For the same molecule, the fluorescence, % of triamterene in [7] is -0.29% [at 18.6 µM]. Also, the fluorescence, % of fluorescent control in assay [18] was 0.183% [at 18.6 µM]; in assay [9] it was -0.35% [at 18.6 µM]; in assay [11], -0.482% [at 18.6 µM]; in assay [13] it was -0.106% [at 18.6 µM]; in assay [15], -0.0219% [at 18.6 µM]. The fluorescence, % of fluorescein in assay [8] is -0.0088% [at 18.6 µM]. Moreover, the activity change in assay [10] was -0.0595% [at 18.6 µM]. For the same molecule, in assay [12], the fluorescence, % of Rose Bengal was -0.448% [at 18.6 µM].

`COc1cccc(N(C)C(=S)Oc2ccc3c(c2)CCCC3)n1`: the Potency entry in assay [2], in assay [6], in [18], in [11] and in [12] was “inactive” each time. The Potency in assay [4] is 29.8 µM (active). Also, the molecule was called inactive in assay [7], in assay [8], in [9], in [10], in assay [13] and in assay [15].

For the molecule `CN1CCC(=C2c3ccccc3Sc3ccccc32)CC1`, the Potency result in [1], in [3], in assay [5], in assay [6], in assay [18] and in [11] was “inactive” throughout. For the same molecule, the Potency entry in [12], in [14] and in [16] was “inactive” throughout. For the same molecule, the Potency in [2] was 26.6 µM (active). In addition, the molecule was classed as inactive in assay [7], in [8], in assay [9], in assay [10], in assay [13] and in assay [15].

Regarding `C=CC(=O)OCCOCCOCCOCCOC(=O)C=C`, the Potency result in assay [19], in assay [3], in assay [4], in assay [5], in assay [6] and in assay [18] was “inactive” each time. The Potency result in assay [11], in [12], in [14] and in assay [16] was “inactive” throughout. Besides, in [2], the Potency was 54.8 µM (active). Moreover, the call in assay [7], in assay [8], in assay [9], in [10], in assay [13] and in [15] was inactive.
